ASM inhibitor: human S-ASM enzyme inhibition. P17405. placental ASM, HMU-PC fluorogenic substrate, 60 min. Potency, µM (highest dose often 57.5 µM), most hits filed as inhibitors. actives 0.006% (n = 340,000). AID 504937
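qHTS format. ASM enzyme prepared from human placenta hydrolyses the fluorogenic substrate HMU-PC0 (9 uM final) over 60 min at 37 °C after a 10 min compound preincubation.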
Pin1 inhibitor: inhibitors of human Pin1. Pin1 FP peptide displacement, HiFluor488, 10 min. Potency, µM (series often up to 115 µM), most hits filed as inhibitors. actives 0.009% (n = 390,000). AID 504891; active = well fitted inhibition curve with a large enough effect in the polarisation, with a control signal flat, not every such curve was filed as active; inconclusive = small, poorly fitted or top-dose-only effect, or effect the other way, or a change in a side signal; inactive = no such curve, though single readings can be large or run the other way; the % refers to the polarisation
Target sequence (Q13526 whole entry, looked up): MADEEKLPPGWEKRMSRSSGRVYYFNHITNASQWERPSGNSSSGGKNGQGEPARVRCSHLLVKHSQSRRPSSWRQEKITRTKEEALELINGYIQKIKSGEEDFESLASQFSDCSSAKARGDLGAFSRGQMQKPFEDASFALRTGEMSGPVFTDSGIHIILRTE
TDP1 block: blocks human tyrosyl-DNA phosphodiesterase 1. Q9NUW8. recombinant TDP1, AlphaScreen DNA substrate cleavage. Potency, µM (series often up to 130 µM), hits mostly inhibitors. actives 0.28% (n = 350,000); note: nearly all actives have a fitted effect of over 40% in size
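Here, a 5' biotin and 3' phosphotyrosine-FITC DNA oligonucleotide reports Tdp1 activity: intact substrate bridges AlphaScreen beads, while cleavage leaves a 3' phosphate and drops signal. All incubations at room temperature.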
PLK1 PBD inh: PLK1 (human) polo-box domain binding inhibition; P53350; actives 2.8% (n = 360,000); Plk1 PBD binding of FITC phosphopeptide, fluorescence polarization; AID 720504; Potency, µM, hits mostly inhibitors; note: series mostly up to about 57 µM; nearly all actives have a fitted effect of over 65% in size
Tb PFK inh: T. brucei PFK enzyme inhibition | O15648 | T. brucei PFK, ADP-Glo luminescence | Potency, µM (top dose mostly 57.5 µM), hits mostly inhibitors | actives 0.17% (n = 330,000) | AID 485367; note: nearly all actives have a fitted effect of over 60% in size
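ADP-Glo luminescence quantified ADP after 45 min at room temperature, with 1.25 nM T. brucei PFK, 0.1 mM ATP and 0.5 mM fructose-6-phosphate in pH 8.0 TEA buffer. qHTS titrations up to 57 µM; curves classified by quality.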
VDR inh: blocks the human vitamin D receptor | P11473 | VDR-SRC2-3 peptide fluorescence polarization, 2 h | Potency, µM, hits mostly inhibitors | actives 0.93% (n = 400,000) | AID 504847
Target sequence (P11473 whole entry, looked up): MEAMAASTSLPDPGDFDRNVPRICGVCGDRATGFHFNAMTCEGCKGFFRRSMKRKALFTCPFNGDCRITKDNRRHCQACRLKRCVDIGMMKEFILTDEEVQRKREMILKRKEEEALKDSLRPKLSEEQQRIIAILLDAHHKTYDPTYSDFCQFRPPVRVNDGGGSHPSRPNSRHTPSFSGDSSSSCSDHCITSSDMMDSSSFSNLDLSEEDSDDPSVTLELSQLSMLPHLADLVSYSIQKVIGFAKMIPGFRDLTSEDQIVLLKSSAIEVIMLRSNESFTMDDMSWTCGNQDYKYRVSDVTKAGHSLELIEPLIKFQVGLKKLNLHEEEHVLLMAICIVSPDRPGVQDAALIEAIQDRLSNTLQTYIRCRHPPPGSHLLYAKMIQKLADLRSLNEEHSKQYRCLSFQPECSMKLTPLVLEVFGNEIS
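Inhibition of the VDR/SRC2-3 peptide interaction is quantified by fluorescence polarization. Compounds (23 nl, pintool) incubate with the reagents for 2 hours at ambient room temperature.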
Hits are given with their value; i = inactive; ? = inconclusive; nt = no result shown; ! = a repeat was not active; [ ] = another dose, or the depositor's remark. An excerpt weighted towards active compounds, which were near 3.1% of everything screened. Unless noted, calls come from the whole dose curve; as a rule, active = well fitted curve in the direction sought with a large enough effect; inconclusive = small, poorly fitted or top-dose-only effect, or another doubt; inactive = no such curve, though single readings can be large; an effect the other way counts as inactive or inconclusive.

SMILES	ASM inhibitor	Pin1 inhibitor	TDP1 block	PLK1 PBD inh	Tb PFK inh	VDR inh
C[C@@H]1COC(=O)O1	nt	nt	i	nt	nt	i
CCOC(=O)CCC(=O)O[C@H]1[C@H](O[C@@H]2[C@@H](C)[C@H](O[C@H]3C[C@@](C)(OC)[C@@H](O)[C@H](C)O3)[C@@H](C)C(=O)O[C@H](CC)[C@@](C)(O)[C@H](O)[C@@H](C)C(=O)[C@H](C)C[C@@]2(C)O)O[C@H](C)C[C@@H]1N(C)C	i	i	i	i	i	i
COc1ccccc1N(Cc1cc(=O)[nH]c2ccccc12)C(=O)C(C)C	i	i	nt	i	i	i
CCn1nc(C)cc1C(=O)Sc1ccc(C)cc1	i	i	nt	i	i	i
O=C(O)CCCC(=O)Nc1ccc(OCc2nc3ccccc3s2)cc1	i	i	nt	4.23µM	i	?
CCCCCn1c(SCCc2ccccc2)nc2c1c(=O)[nH]c(=O)n2C	i	i	i	i	i	i
CCOC(=O)c1c(NC(=O)CCC(=O)O)sc2c1CCCCC2	i	i	i	6.7µM	?	?
C/C(=C(/CCO)SSCC1CCCO1)N(C=O)Cc1cnc(C)nc1N (stereo unspecified)	i	i	nt	i	i	56µM
Cc1cccc(NC(=O)N2CCC(CN3CCCCCC3)CC2)c1C	nt	i	i	nt	nt	i
COCc1nnc(NC(=O)c2ccc(OC)cc2OC)s1	i	i	i	i	i	i
O=C(O)c1ccc(N2C(=O)CC(N3CCN(c4ccc(Cl)cc4)CC3)C2=O)cc1 (stereo unspecified)	i	i	i	i	i	i
Cc1ccc(C(=O)c2cn(Cc3ccc(F)cc3)c3nc(C)ccc3c2=O)cc1	nt	i	i	nt	nt	?
COc1ccc(CN2C(=O)c3ccccc3C2C(=O)NC2CCC(C)CC2)c(OC)c1 (stereo unspecified)	i	i	i	24µM	i	i
CCOC(=O)N1CCN(C(=O)COC(=O)c2ccc([N+](=O)[O-])cc2Cl)CC1	i	i	i	i	i	i
N#Cc1c(-c2ccccc2)cc(-c2ccccc2)[nH]c1=O	i	i	nt	i	i	i
O=C(Cn1cnc2sc3c(c2c1=O)CCCC3)NCC(=O)Nc1c(F)cc(F)cc1Br	i	i	i	29.9µM	i	i
CC(C)COc1ccc(-c2nn(-c3ccccc3)cc2/C=C2/SC(=S)N(CC(=O)O)C2=O)cc1	i	i	nt	21µM	?	i
CC(=O)CCC(=O)O	nt	nt	i	nt	nt	i
c1ccc(C2=Nn3c(Cn4nnc5ccccc54)nnc3SC2)cc1	i	i	i	i	i	i
CCCCNC(=O)c1c(-c2ccccc2)c(-c2ccccc2)nn(C)c1=O	nt	i	i	nt	nt	i
COc1ccc(-c2c(C)nn3c(N4CCN(c5ccccc5)CC4)cc(C)nc23)cc1OC	nt	i	i	nt	nt	i
O=C(CSc1nc(-c2ccc(F)cc2)nc2ccc(F)cc12)Nc1cccc(C(=O)O)c1	i	nt	25µM	?	i	i
CCc1cccc(NC(=O)c2c(N3CCCC3=O)c3cc(C)ccc3n2C)c1	nt	?	i	nt	nt	i
N#C/C(=C\c1ccc(OCc2ccccc2)cc1)C(N)=O	i	i	i	9.5µM	i	?
COc1ccc(-c2cccc3c2NC(=O)C3=O)cc1OC	i	i	i	27µM	i	?
SMILES	ASM inhibitor	Pin1 inhibitor	TDP1 block	PLK1 PBD inh	Tb PFK inh	VDR inh
O=C(O)/C=C/c1cn(Cc2ccccc2)nc1-c1ccc(Cl)cc1	i	i	i	i	i	i
Cc1c(C(=O)Nc2ccc3c4c(cccc24)CC3)cccc1[N+](=O)[O-]	i	i	i	27µM	i	i
CCn1c(=O)cc(OCC(=O)NC(C)c2ccc3c(c2)OCCO3)c2ccccc21 (stereo unspecified)	i	i	i	27µM	i	i
NS(=O)(=O)c1cccc(NC(=O)CCCNC(=O)c2ccc(Cl)cc2)c1	i	i	i	i	i	i
Cc1cc(O)c2c(c1O)C(=O)C(O)=C(O)C2=O	nt	nt	i	nt	nt	8.91µM
COc1cccc(Cn2c(=O)n(-c3ccccc3C)c(=O)c3c2c2cc(C)ccc2n3C)c1	nt	i	i	nt	nt	i
COC(=O)N1C2CC3(C)CC(=O)CC1(C)C3c1ccccc12 (stereo unspecified)	nt	nt	i[12.3 µM]	nt	nt	nt
COc1ccc(C2/C=C\CN(C(=O)C3CCCC3)C(C)C(=O)N2Cc2ccc(F)cc2)cc1 (stereo unspecified)	nt	i	i	nt	nt	i
COc1cccc(C2C(C(=O)OC(C)C)=C(C)N=c3s/c(=C\c4ccc(C(=O)O)cc4)c(=O)n32)c1 (stereo unspecified)	i	i	i	?	i	89µM
O=C(CCNS(=O)(=O)c1ccc(Br)cc1)NCc1ccc(Cl)cc1	i	i	i	27µM	i	i
CCOC(=O)c1ccc(NC(=O)CC2C(=O)N(c3ccc(F)cc3)C(=O)N2Cc2ccc3c(c2)OCO3)cc1 (stereo unspecified)	nt	i	i	nt	nt	i
CC(CNC(=O)C1CCN(Cc2cc3ccccc3n2Cc2ccccc2)CC1)c1ccccc1 (stereo unspecified)	nt	i	i	nt	nt	i
COc1ccccc1C=C1SC(=S)NC1=O	i	?	nt	27µM	nt	i
C=CCOc1ccc(/C=C2\SC(=S)N(C(C(=O)O)c3ccccc3)C2=O)cc1 (stereo unspecified)	i	nt	i	30µM	i	79µM
COc1ccc(Cl)cc1NC(=O)c1cc2ccc3ccc(C)[nH]c3c2n1	nt	i	i	nt	nt	i
Cc1[nH]n(-c2ccccc2)c(=O)c1C=Nc1ccc(S(=O)(=O)N=C(N)N)cc1	i	i	i	i	i	i
CC(=O)N(C)C	nt	nt	i	nt	nt	nt
CO/N=C/C(=N\Nc1ccc(OC)cc1)C(=O)c1ccc(F)cc1	i	i	i	24µM	i	i
COc1ccc(/C=C2/SC(=S)N(CCCC(=O)Nc3ccccc3C(=O)O)C2=O)cc1	i	i	i	?	i	?
COc1cccc(CS(=O)(=O)c2nnnn2-c2ccccc2)c1	nt	nt	i	nt	nt	?
CN(C)S(=O)(=O)c1cccc(NC(=O)COC(=O)/C=C/c2ccc3c(c2)OCO3)c1	i	i	i	i	i	i
COc1ccc(OC)c(C2=NS(=O)(=O)N(C)C(C(=O)Nc3cccc(C(C)=O)c3)=C2)c1	?	i	i	18.9µM	i	?
O=C(CCC(=O)N(CC(=O)NC1CCCCC1)CC1CCCO1)Nc1nccs1 (stereo unspecified)	i	i	i	27µM	i	i
CCCCCCC(=O)OCC(=O)c1ccc2c(c1)NC(=O)CO2	i	i	i	9.47µM	i	i
COC(=O)c1ccc2nc(-c3ccc(F)cc3)c(Cc3cccc(F)c3)n2c1	nt	nt	nt	i	nt	nt
Cc1ccc(/C=C2\SC(=S)N(/N=C/c3cc([N+](=O)[O-])ccc3O)C2=O)o1	?	?	?	12µM	i	?
N#Cc1ccc(-c2ccc(C3Nc4ccccc4C(=O)N3O)o2)cc1 (stereo unspecified)	i	i	i	nt	i	?
Cc1cc(NC(=O)c2ccccc2F)ncc1NC(=O)c1cccs1	i	i	i	8.4µM	i	i
COc1ccc(-c2csc3nc(-c4cccnc4)nc(Cl)c23)cc1OC	i	i	i	26.7µM	i	?
C[C@@H]1CCCCO[C@@H](CN(C)C(=O)Nc2ccccc2)[C@@H](C)CN([C@H](C)CO)C(=O)c2cc(N(C)C)ccc2O1	nt	nt	nt	i	nt	nt

Bioassay records as filed in PubChem BioAssay.
